The list is not random: actives were taken first. Their share in the collection is about 14%.
Giardia FBPA inh: qHTS Assay for Inhibitors of Fructose-1,6-bisphosphate Aldolase from Giardia Lamblia | A8B2U2 | actives 0.71% (n = 290,000) | purified Giardia FBPA | Potency, µM (highest dose often 59.6 µM), for the others: at the top dose activity, negative = inhibition, most hits filed as inhibitors | AID 2451, 2010; also: potency is read from the fitted curve at half-maximal effect; nearly all actives have a fitted effect of over 55% in size
Target sequence (A8B2U2 whole entry, looked up): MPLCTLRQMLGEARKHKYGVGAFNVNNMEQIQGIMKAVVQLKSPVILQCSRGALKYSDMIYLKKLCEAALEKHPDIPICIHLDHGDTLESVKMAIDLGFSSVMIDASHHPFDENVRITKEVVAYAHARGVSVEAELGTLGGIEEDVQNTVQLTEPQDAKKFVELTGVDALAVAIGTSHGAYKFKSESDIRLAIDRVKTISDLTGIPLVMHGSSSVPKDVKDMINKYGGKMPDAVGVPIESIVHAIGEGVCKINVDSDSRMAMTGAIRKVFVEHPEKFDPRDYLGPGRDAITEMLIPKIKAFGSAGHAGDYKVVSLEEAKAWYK
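Giardia FBPA (40 nM reagent) was preincubated 10 min at RT with compound (up to 57.5 uM final), then substrate plus GAPDH/TPI/NAD/arsenate coupling system with diaphorase/resazurin was added; resorufin fluorescence (525/598 nm) was read after 20 min.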
HCMV inh: qHTS Assay for inhibitors of the human cytomegalovirus (HCMV); activity change, negative = inhibition, % at 57.5 µM; actives 4.5% (n = 410,000); HFF cells, HCMV-luciferase reporter, 72 h; stronger effect = lower value; in the data active = activity change below about -60%; inconclusive = no clear call, values can overlap the other calls; inactive = above about -39%
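Luciferase read-out from HCMV-luciferase-infected HFFs (MOI 1 PFU/cell) 72 h post infection at 37C; compounds added after 16 h cell attachment; activity normalized between buffer-only basal and Salinomycin (10uM) inhibitor controls.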
Pf growth 96h: Primary qHTS for delayed death inhibitors of the malarial parasite plastid, 96 hour incubation; actives 6.9% (n = 320,000); AID 504834, 2011; P. falciparum luciferase reporter growth, 96 h; Potency, µM (titrated, usually from 28.7 µM), for inactives: at the top dose activity change, negative = inhibition, hits mostly inhibitors; also: potency is read from the fitted curve at half-maximal effect
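96 h incubation, 37 C, 5% CO2, of luciferase-reporter P. falciparum-infected RBCs (2% hematocrit, 0.05% parasitemia final) with test compounds; endpoint luminescence.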
Sm TGR block: qHTS Assay for the Inhibitors of Schistosoma Mansoni Peroxiredoxins; Schistosoma mansoni thioredoxin glutathione reductase (TGR), Q962Y6; purified TGR, DTNB reduction, TNB absorbance 405 nm; Potency, µM (titrated, usually from 114 µM), for inactives: at the highest dose activity change, negative = inhibition, usual class: inhibitors; actives 3% (n = 360,000); also: potency is read from the fitted curve at half-maximal effect; nearly all actives have a fitted effect of over 60% in size
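TGR 20 nM + NADPH 100 uM (dispensed conc.), cpd preinc 15 min RT; start with NADPH (500 uM addition) then DTNB (15 mM addition). Kinetic TNB absorbance, 405 nm filter. Four-parameter Hill fit across titration.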
Pf growth 48h: Primary qHTS for delayed death inhibitors of the malarial parasite plastid, 48 hour incubation | P. falciparum luciferase growth in erythrocytes, 48 h | Potency, µM (top dose mostly 28.7 µM), for the others: at the top dose activity change, negative = inhibition, actives largely listed as inhibitors | actives 5.9% (n = 310,000) | AID 504832, 2011; also: potency is read from the fitted curve at half-maximal effect
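Here the parasites carry a stable luciferase gene and grow inside erythrocytes in Albumax-based RPMI medium with compound for one erythrocytic cycle. Activity is scored as loss of luminescent signal.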
* marks the source's active call; other numbers are inactive results; ? = inconclusive; . = not tested or not shown; [ ] = another dose, or the depositor's remark. Unless noted, calls follow the shape of the dose curve; as a rule, active = well fitted curve in the direction sought with a large enough effect; inconclusive = small, poorly fitted or top-dose-only effect, or another doubt; inactive = no such curve, though single readings can be large; an effect the other way counts as inactive or inconclusive. % is scaled to controls: 0 for no effect and ±100 for the full control effect.

SMILES	Giardia FBPA inh	HCMV inh	Pf growth 96h	Sm TGR block	Pf growth 48h
CC[C@H](C)[C@H](NC(=O)[C@H](CCC(=O)O)NC(=O)CNC(=O)[C@H](CCCCN)NC(=O)[C@H](CCC(=O)O)NC(=O)[C@H](CCSC)NC(=O)[C@H](CCSC)NC(=O)[C@H](CCSC)NC(=O)[C@H](CCC(=O)O)NC(=O)CNC(=O)[C@H](CO)NC(=O)[C@H](CO)NC(=O)[C@H](CO)NC(=O)[C@@H](N)CC(N)=O)C(=O)N[C@@H](CCCCN)C(=O)O	3%	.	.	.	.
Cn1c(=O)c2[nH]c(=S)n(Cc3ccccc3)c2n(C)c1=O	.	-8	.	.	.
O=C(COc1ccc2ccccc2c1)Nc1ccc2c3c(cccc13)CC2	3%	-26	-3%	-3%	-4%
CC1CCCC(C)N1CCCNC(=O)c1ccc2nc(N3CCOCC3)sc2c1 (stereo not drawn)	-1%	38	79%	0%	-12%
COc1ccc(C2(c3ccc(OC)cc3)NC(=O)N(CC(=O)Nc3ccc(C(N)=O)cc3)C2=O)cc1	6%	41	?	0%	?
COCCN(Cc1cc2cc3c(cc2nc1Cl)OCO3)C(=O)c1ccc(C)cc1	-17%	-69*	23%	-6%	?
Cc1ccc(C(=O)Nc2nnc(S(=O)(=O)N3CCC(C)CC3)s2)cc1	?	0	25%	-8%	27%
COc1cccc(N2CCN(C(=O)C3CCN(S(=O)(=O)c4c(C)noc4/C=C/c4ccccc4F)CC3)CC2)c1	.	-13	.	3%	.
C/C(=N\NC(=O)c1c(Cl)c(C)nn1C)c1ccc(NC(=O)c2ccncc2)cc1	0%	-19	?	4%	?
CN(C)/C=C/C(=O)c1ccc(Br)cc1	-2%	?	0%	.	27%
COc1ccc(-c2cc(C(=O)N/N=C(\C)c3cccnc3)c3ccccc3n2)c(OC)c1	.	7	?	-5%	29%
Cc1cc(Nc2ccccc2Cl)c2ccccc2n1	.	-73*	.	.	.
CCOC(=O)c1c(-c2ccccc2)oc2cc(Br)c(OCc3ccccc3)cc12	.	10	.	0%	.
Cc1cc(=O)oc2cc3oc(=O)cc(C)c3cc12	-15%	31	4.7µM*	1%	3%
Cn1cc(O)nc1NC(=O)Nc1cccc(Cl)c1	.	.	-13%	.	39%
C/C(=N\Nc1ccccc1C)c1cccnc1	-6%	?	9%	35µM*	4%
O=C1C(N2CCOCC2)=C(n2nnc3ccccc32)C(=O)c2ccccc21	?	-100*	2.3µM*	?	.
Cc1nc2ccccc2n1CCc1nc2c3ccccc3nc(SCC(=O)Nc3cccc(C(F)(F)F)c3)n2n1	.	-61*	.	13%	.
COc1ccc(Cl)cc1NS(=O)(=O)c1c(C)[nH]c(=O)[nH]c1=O	1%	-22	26%	8%	36%
Nc1cc(N)nc(CS)n1	1%	-20	5%	15%	-5%
C[C@H](NC(=O)c1ccco1)C(=O)NNC(=O)COc1cccc(C(F)(F)F)c1	.	-9	.	.	.
C=CCN(C(=O)CCC(=O)Nc1cc(C)on1)C(C(=O)NC(C)(C)C)c1ccc(OC)cc1 (stereo not drawn)	1%	22	1%	7%	-10%
COc1ccc(Cn2nnnc2CN(CCCN2CCOCC2)Cc2cc3cc(OC)ccc3[nH]c2=O)cc1	-9%	?	?	-13%	?
CCN1CCN(Cc2ccc(NC(=O)c3ccc(C)c(NC(=O)c4ccc5n[nH]nc5c4)c3)cc2C(F)(F)F)CC1	17%	36	28%	5%	4%
CCC(=O)N1CCc2cc(CNS(=O)(=O)c3ccccc3F)ccc21	.	44	.	1%	.
SMILES	Giardia FBPA inh	HCMV inh	Pf growth 96h	Sm TGR block	Pf growth 48h
O=C(N1CCOCC1)N1CCN(CC(O)COc2ccc3ccccc3c2)CC1 (stereo not drawn)	6%	41	-8%	0%	3%
Cc1ccc2ccccc2c1NC(=O)Cn1nnc(-c2cccnc2)n1	5%	-3	0.66µM*	-1%[57.1 µM]	25%
CCN1CCN(C(c2cccc(Cl)c2)c2c(O)cc(C)n(CCOC)c2=O)CC1 (stereo not drawn)	.	-27	.	5.6µM*	.
CC(Cc1ccc(O)c(O)c1)C(C)Cc1ccc(O)c(O)c1 (stereo not drawn)	?	.	15µM*	.	?
CCCCc1c(O)nc(SCC(=O)Nc2ccc(C)cc2)n(-c2ccc(OC)cc2)c1=O	.	-11	6%	10%	6%
CC(C)N1C(=O)C(Cc2nc3ccccc3c(=O)n2-c2ccccc2)c2ccccc21 (stereo not drawn)	-2%	-72*	9.3µM*	2%	9.3µM*
O=C(CN1CCCCC1)N1N=C(c2cccs2)CC1c1cccs1 (stereo not drawn)	1%	-16	?	-2%	-12%
O=C(CSc1nnc(COc2ccc(F)cc2)o1)N1c2ccccc2CCc2ccccc21	-1%	-30	?	-28%	4.1µM*
Cc1c(/C=N/Nc2nc3ccccc3[nH]2)c2ccccc2n1C	-21%	-96*	0.47µM*	-5%	0.52µM*
O=C(Nc1ccc2nc3n(c(=O)c2c1)CCCCC3)c1c(F)ccc([N+](=O)[O-])c1F	.	-100*	?	?	?
CCOc1ccc(CCNC(=O)c2cccc(C#N)c2)cc1OCC	4%	-20	?	-1%	10µM*
O=C(Nc1ccc(OC(F)(F)F)cc1)Nc1cccc([N+](=O)[O-])c1	-14%	-104*	?	-10%	2.6µM*
COc1ccc(O)c(-c2c(-c3ccc(Cl)cc3)n[nH]c2C)c1	?	1	.	50µM*	?
CCOCCCn1c(SCC(=O)Nc2cc(C)ccc2C)nc2c(oc3ccccc32)c1=O	.	4	.	3%	.
COc1ccc(O)c(CNn2c(-c3ccc(Br)cc3)nc3ccccc3c2=O)c1	14%	-74*	-11%	-5%	9.3µM*
O=C(NCC(c1ccco1)N1CCc2ccccc2C1)c1ccc(Cl)c([N+](=O)[O-])c1 (stereo not drawn)	.	-10	1%	-34%	?
O=[N+]([O-])c1ccc(NN=Cc2ccc(O)cc2O)nc1	.	-98*	.	.	.
Cc1ccccc1CN1[C@@H](C)[C@H](c2ccccc2)Oc2cccc(NCCc3ccccc3)c2S1(=O)=O	.	-10	.	.	.
COc1ccc(CNC(=S)Nc2ccc(OC)cc2)cc1	1%	20	325%	37%	-6%
CO[C@@H]1COC(=O)[C@H](COCc2ccccc2)NC(=O)C/C=C\[C@@H](C)[C@H](OC)COC(=O)[C@H](COCc2ccccc2)NC(=O)C/C=C\[C@H]1C	6%[12.9 µM]	.	.	.	.
Cc1oc2cc3oc(=O)cc(C)c3cc2c1C	-1%	165	34%	7%	51%
CCOc1ccc(CCNC(=O)c2cc3c(s2)CS(=O)(=O)C3)cc1OCC	-4%	-14	25%	8%	?

Screens (PubChem)
